This note sets out measurements from PubChem BioAssay (NCI).

Test systems include DU-145 prostate; K-562 leukemia; MALME-3M melanoma; MDA-MB-231 breast; RXF 393 renal; SF-268 CNS; SF-295 CNS; SF-539 CNS; UACC-257 melanoma; M14 melanoma.
What all share (test): NCI-60 one-dose screen, 48 h (100 = growth as untreated, 0 = no growth, -100 = all killed)
Holding throughout (conditions): 10 µM unless noted

Several values for one entry are separate records, joined by “and”; a condition that tells them apart may be missing. Equal entries are not always repeated. About 83,000 compounds went through this panel and 20% of them were active in at least one assay; those are over-represented in the sample as a whole.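 Cell lines were cultured in 96-well plates, exposed to a single compound concentration, and assessed for percent growth 48 hours later.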 Activity calls are given as the source filed them. Rule for the calls: active = growth percent below 10; inactive = the rest.

With `O=C(NC(CSSCC(NC(=O)OCc1ccccc1)C(=O)O)C(=O)O)OCc1ccccc1` (stereo not given), the growth in the assay with DU-145 prostate is 101% (inactive) and 118% (inactive); with K-562 leukemia, 84.7% (inactive) and 78.1% (inactive); in the assay on MALME-3M melanoma, 86.6% (inactive) and 104% (inactive); in the assay on MDA-MB-231 breast, 90.5% (inactive) and 108% (inactive); in the assay with RXF 393 renal it was 81% (inactive) and 113% (inactive); in the assay with SF-268 CNS, 92.4% (inactive) and 107% (inactive). In addition, the growth is 89.6% (inactive) and 103% (inactive) in the assay on SF-295 CNS; 93.7% (inactive) and 91.8% (inactive) in the assay on SF-539 CNS; 91.9% (inactive) in the assay on UACC-257 melanoma; 93.5% (inactive) and 88.9% (inactive) in the assay on M14 melanoma.

For `CCC(C)NC(=O)c1ccccc1C` (stereo not given), the growth in the assay with DU-145 prostate was 106% (inactive); in the assay on K-562 leukemia, 129% (inactive); with MALME-3M melanoma, 77.7% (inactive); with MDA-MB-231 breast it was 104% (inactive); in the assay with RXF 393 renal, 96% (inactive); with SF-268 CNS, 101% (inactive). Moreover, the growth was 100% (inactive) with SF-295 CNS, 96.6% (inactive) in the assay on SF-539 CNS, 100% (inactive) with UACC-257 melanoma and 95.3% (inactive) in the assay with M14 melanoma.

For the compound `COc1cc(NCCCCCCCNC(C)C)c2nccc(C)c2c1`, the growth was 102% (inactive) and 91.4% (inactive) in the assay with DU-145 prostate; 54.8% (inactive) and 7.58% (active) with K-562 leukemia; 94.6% (inactive) and 42.1% (inactive) in the assay on MALME-3M melanoma; 68% (inactive) and 62.9% (inactive) in the assay on MDA-MB-231 breast; 81.4% (inactive) and 107% (inactive) with RXF 393 renal; 93.2% (inactive) and 82.1% (inactive) with SF-268 CNS. Moreover, the growth was 71.8% (inactive) in the assay on SF-295 CNS; 91.5% (inactive) and 73.1% (inactive) in the assay on SF-539 CNS; 107% (inactive) and 89.7% (inactive) in the assay with UACC-257 melanoma; 82.8% (inactive) and 68% (inactive) in the assay with M14 melanoma.

`CCNC1=CC(=O)c2ncccc2C1=O`: the growth with DU-145 prostate was -92.9% (active); with K-562 leukemia, 21.2% (inactive); in the assay on MALME-3M melanoma, -84.6% (active); in the assay on MDA-MB-231 breast, 51.2% (inactive); with RXF 393 renal, 99% (inactive); in the assay on SF-268 CNS, 58.3% (inactive). Besides, the growth in the assay on SF-295 CNS is -71.1% (active); in the assay with SF-539 CNS, -59.3% (active); in the assay on UACC-257 melanoma, -13.5% (active); in the assay with M14 melanoma, -87.4% (active).

Regarding `Nc1ccc(O)c(C(=O)O)c1`, the growth was 105% (inactive) and 128% (inactive) with DU-145 prostate; 92.9% (inactive) and 74.2% (inactive) in the assay on K-562 leukemia; 109% (inactive) and 116% (inactive) in the assay on MALME-3M melanoma; 84.3% (inactive) and 91.9% (inactive) and 109% (inactive) in the assay on MDA-MB-231 breast; 92.4% (inactive) and 115% (inactive) and 127% (inactive) with RXF 393 renal; 89.5% (inactive) and 104% (inactive) and 110% (inactive) with SF-268 CNS. Further, the growth in the assay on SF-295 CNS was 109% (inactive) and 107% (inactive) and 113% (inactive); with SF-539 CNS, 102% (inactive) and 103% (inactive) and 114% (inactive); in the assay on UACC-257 melanoma, 109% (inactive) and 110% (inactive); in the assay on M14 melanoma it was 93.8% (inactive) and 104% (inactive) and 95.1% (inactive).

As for `Cc1ccc([N+](=O)[O-])cc1Br`, the growth in the assay with DU-145 prostate was 110% (inactive); with K-562 leukemia it was 86.3% (inactive); with MALME-3M melanoma, 102% (inactive); in the assay on MDA-MB-231 breast, 104% (inactive); with RXF 393 renal it was 111% (inactive); in the assay with SF-268 CNS it was 104% (inactive). For the same compound, the growth with SF-295 CNS is 97.7% (inactive); with SF-539 CNS, 91.7% (inactive); in the assay with UACC-257 melanoma it was 79.7% (inactive); in the assay with M14 melanoma it was 95.1% (inactive).

Regarding `Cc1ccc(N)cc1S(=O)(=O)O`, the growth was 111% (inactive) and 119% (inactive) with DU-145 prostate; 98.3% (inactive) and 85.5% (inactive) in the assay on K-562 leukemia; 122% (inactive) and 113% (inactive) in the assay on MALME-3M melanoma; 109% (inactive) with MDA-MB-231 breast; 124% (inactive) and 108% (inactive) in the assay with RXF 393 renal; 101% (inactive) and 102% (inactive) with SF-268 CNS. Besides, the growth in the assay on SF-295 CNS was 111% (inactive) and 112% (inactive); with SF-539 CNS it was 104% (inactive) and 120% (inactive); with UACC-257 melanoma, 117% (inactive) and 92.7% (inactive); with M14 melanoma it was 105% (inactive) and 101% (inactive).

Take `CCOC(C)=N`: the growth in the assay on DU-145 prostate was 118% (inactive); with K-562 leukemia it was 102% (inactive); with MALME-3M melanoma, 177% (inactive); in the assay with MDA-MB-231 breast, 106% (inactive); with RXF 393 renal, 114% (inactive); with SF-268 CNS it was 106% (inactive). Moreover, the growth in the assay with SF-295 CNS was 121% (inactive); in the assay with SF-539 CNS it was 106% (inactive); in the assay with UACC-257 melanoma, 104% (inactive); in the assay with M14 melanoma it was 97.5% (inactive).

As to `O=C(O)c1ccc2c3ccc(C(=O)O)c4c(C(=O)O)ccc(c5ccc(C(=O)O)c1c25)c43`, the growth is 112% (inactive) with DU-145 prostate; 113% (inactive) with K-562 leukemia; 86.7% (inactive) in the assay with MALME-3M melanoma; 88.2% (inactive) in the assay with MDA-MB-231 breast; 100% (inactive) in the assay with RXF 393 renal; 105% (inactive) with SF-268 CNS. Also, the growth in the assay on SF-295 CNS is 84.5% (inactive); in the assay with SF-539 CNS, 94.2% (inactive); in the assay on UACC-257 melanoma, -14.6% (active); in the assay on M14 melanoma, 107% (inactive).

On to `O=C1C=CC(n2cc(F)c(=O)[nH]c2=O)O1` (stereo not given), for which the growth was 61% (inactive) in the assay on DU-145 prostate; 52.1% (inactive) with K-562 leukemia; 58.9% (inactive) in the assay with MALME-3M melanoma; 98.8% (inactive) in the assay with MDA-MB-231 breast; 99% (inactive) in the assay with RXF 393 renal; 85.8% (inactive) with SF-268 CNS. In addition, the growth with SF-295 CNS was 94.5% (inactive); in the assay with SF-539 CNS, 8.79% (active); in the assay with UACC-257 melanoma it was 90.4% (inactive); with M14 melanoma it was 70.7% (inactive).

As for `O=S(=O)(O)c1ccc2cc(O)ccc2c1`, the growth in the assay on DU-145 prostate was 112% (inactive); in the assay on K-562 leukemia, 103% (inactive); in the assay with MALME-3M melanoma, 101% (inactive); with MDA-MB-231 breast, 108% (inactive); in the assay with RXF 393 renal, 109% (inactive); with SF-268 CNS it was 106% (inactive). The growth is 110% (inactive) in the assay with SF-295 CNS, 102% (inactive) in the assay on SF-539 CNS, 105% (inactive) in the assay on UACC-257 melanoma and 103% (inactive) in the assay on M14 melanoma.

For the compound `OCc1cccc(F)c1`, the growth in the assay on DU-145 prostate was 3.58% (active); in the assay with K-562 leukemia it was 99.4% (inactive); in the assay on MALME-3M melanoma it was 106% (inactive); in the assay with MDA-MB-231 breast, 89.6% (inactive); in the assay on RXF 393 renal, 67.8% (inactive); in the assay on SF-268 CNS it was 97.4% (inactive). Also, the growth with SF-295 CNS is 72.3% (inactive); in the assay with SF-539 CNS, 111% (inactive); in the assay on UACC-257 melanoma, 101% (inactive); with M14 melanoma, 94.9% (inactive).

`O=C1Cc2ccccc2C(=O)N1`: the growth in the assay with DU-145 prostate was 112% (inactive); in the assay on K-562 leukemia, 46.9% (inactive); in the assay on MALME-3M melanoma, 104% (inactive); in the assay on MDA-MB-231 breast, 44.1% (inactive); in the assay with RXF 393 renal it was 99.1% (inactive); with SF-268 CNS, 97% (inactive). Moreover, the growth was 102% (inactive) in the assay on SF-295 CNS, 103% (inactive) with SF-539 CNS, 89.4% (inactive) with UACC-257 melanoma and 95.3% (inactive) in the assay with M14 melanoma.
